Inconclusive results are not listed. The source made the active and inactive calls. Unless noted, the call rests on the fitted dose curve.
What was measured:
[1] = Nuclear factor erythroid 2-related factor 2/antioxidant responsive element (Nrf2/ARE) small molecule agonists: qHTS cell viability counter screen in human keratinocytes (AID 1919968; active means well fitted curve in the direction sought with a large enough effect in the repeat runs; an effect the other way counts as inactive or inconclusive; further: nearly all actives have a fitted effect of over 55% in size)
Summary of the method: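 Seed 1,500 KeratinoSens cells per well, then incubate 5 h at 37 C/5% CO2. Add compounds in DMSO and incubate 23 h. Add CellTiter-Fluor, wait 1 h and read fluorescence.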

[2] = Nuclear factor erythroid 2-related factor 2/antioxidant responsive element (Nrf2/ARE) small molecule agonists: luciferase reporter gene qHTS assay in human keratinocytes (AID 1919969); further: nearly all actives have a fitted effect of over 35% in size
[3] = biological target: Gonadotropin-releasing hormone receptor (Homo sapiens) (UniProt P30968); assay: Human gonadotropin-releasing hormone receptor (GnRHR) small molecule agonists, calcium flux assay in GnRHR-HEK293 cells (AID 1920063); further: nearly all actives have a fitted effect of over 35% in size
Gonadotropin-releasing hormone receptor (Homo sapiens), sequence (P30968 whole entry, looked up): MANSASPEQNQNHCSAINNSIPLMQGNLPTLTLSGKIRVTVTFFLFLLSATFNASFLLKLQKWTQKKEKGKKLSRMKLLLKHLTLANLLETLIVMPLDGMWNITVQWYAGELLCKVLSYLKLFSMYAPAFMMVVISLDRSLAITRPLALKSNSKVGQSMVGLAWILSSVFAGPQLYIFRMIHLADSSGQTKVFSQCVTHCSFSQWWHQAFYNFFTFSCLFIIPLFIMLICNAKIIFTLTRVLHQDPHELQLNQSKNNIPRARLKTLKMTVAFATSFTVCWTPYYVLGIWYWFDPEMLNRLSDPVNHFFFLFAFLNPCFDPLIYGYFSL
Summary of the method: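 Cells: HEK293 stably expressing human GnRHR. Steps: overnight (18 h) culture, 1 h calcium dye loading at 37 C, compound addition, kinetic fluorescence read at 480/540 nm. Each compound tested at 15 concentrations in triplicate.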

[4] = biological target: KiSS-1 receptor (Homo sapiens) (UniProt Q969F8); assay: Human kisspeptin (KISS1R) small molecule agonists, calcium flux assay in KISS1R-HEK293 cells (AID 1920064; active means well fitted curve in the direction sought with a large enough effect in the repeat runs; an effect the other way counts as inactive or inconclusive)
KiSS-1 receptor (Homo sapiens), sequence (Q969F8 whole entry, looked up): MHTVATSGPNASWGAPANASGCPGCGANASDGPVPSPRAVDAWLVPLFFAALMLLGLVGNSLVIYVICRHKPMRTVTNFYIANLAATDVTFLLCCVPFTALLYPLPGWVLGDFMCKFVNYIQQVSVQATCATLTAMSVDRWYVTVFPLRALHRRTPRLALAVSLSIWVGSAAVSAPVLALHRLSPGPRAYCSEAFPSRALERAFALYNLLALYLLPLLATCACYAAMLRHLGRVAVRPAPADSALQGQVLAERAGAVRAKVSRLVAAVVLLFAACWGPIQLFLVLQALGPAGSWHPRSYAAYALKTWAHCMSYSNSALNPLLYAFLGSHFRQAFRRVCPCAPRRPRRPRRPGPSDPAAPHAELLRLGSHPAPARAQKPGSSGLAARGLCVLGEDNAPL
Summary of the method: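 Cells plated and incubated 18 h; dye added, 1 h at 37 C; compounds in DMSO pinned in; signal read at 480/540 nm every second for 3 min. Each compound tested at 15 concentrations in triplicate.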

[5] = G protein-coupled receptor (GPCR) small molecule agonists, calcium flux assay: HEK293 wild type cell line counter screen (AID 1920065)
Summary of the method: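 Counter-screen of the Tox21 10K library for non-specific calcium release: dye-loaded cells received compounds in DMSO and were monitored by kinetic fluorescence (480/540 nm, 3 min). Fifteen concentrations, run in triplicate.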

[6] = p53 small molecule agonists, cell-based qHTS assay with human liver microsomes (AID 1963577);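 further: p53 response element beta-lactamase reporter cells with liver microsomes plus NADPH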
Summary of the method: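 p53RE-bla cells; 5 h settle, 37 C/5% CO2; cpd + HLM 0.5 mg/mL + NADPH 0.5 mg/mL (final); 16 h 37 C; LiveBLAzer 2 h RT dark; fluorescence readout.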

[7] = p53 small molecule agonists, cell-based qHTS assay with rat liver microsomes (AID 1963578)
Summary of the method: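 Rat liver microsome activation: microsomes 0.5 mg/mL, NADPH 0.5 mg/mL final; p53RE-bla cells, 16 h 37 C; LiveBLAzer readout, 2 h RT dark.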

[8] = p53 small molecule agonists, cell-based qHTS assay with human liver microsomes: qHTS cell viability counter screen (AID 1963579); further: nearly all actives have a fitted effect of over 45% in size
Summary of the method: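 Luminescent CellTiter-Glo read-out, 30 min at room temperature, gauged cytotoxicity in p53RE-bla cells exposed 16 h at 37 C to DMSO-dissolved compounds with metabolic activation by human liver microsomes and NADPH, each 0.5 mg/mL final.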

[9] = p53 small molecule agonists, cell-based qHTS assay: qHTS cell viability counter screen (AID 1963581); further: nearly all actives have a fitted effect of over 45% in size
Summary of the method: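 Cells: HCT-116 with p53 response element-driven beta-lactamase. Treatment: 16 h, 37 C, compounds in DMSO. Read: CellTiter-Glo luminescence after 30 min RT.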

[10] = p53 small molecule agonists, cell-based qHTS assay (AID 1963582; active means well fitted activation curve with a large enough effect in the signal ratio in the repeat runs, not every such curve was filed as active; the % refers to the signal ratio)
Summary of the method: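 Quantitative HTS in p53RE-bla cells: after a 5 h settling period, compounds delivered in DMSO were left on cells for 16 h at 37 C, and reporter induction was measured as fluorescence following 2 h substrate loading.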

[11] = biological target: 5-hydroxytryptamine receptor 2A (Homo sapiens) (UniProt P28223); assay: 5-hydroxytryptamine receptor 2A (HTR2A) small molecule antagonists, cell-based qHTS assay (AID 1963586); further: nearly all actives have a fitted effect of over 45% in size
5-hydroxytryptamine receptor 2A (Homo sapiens), sequence (P28223 whole entry, looked up): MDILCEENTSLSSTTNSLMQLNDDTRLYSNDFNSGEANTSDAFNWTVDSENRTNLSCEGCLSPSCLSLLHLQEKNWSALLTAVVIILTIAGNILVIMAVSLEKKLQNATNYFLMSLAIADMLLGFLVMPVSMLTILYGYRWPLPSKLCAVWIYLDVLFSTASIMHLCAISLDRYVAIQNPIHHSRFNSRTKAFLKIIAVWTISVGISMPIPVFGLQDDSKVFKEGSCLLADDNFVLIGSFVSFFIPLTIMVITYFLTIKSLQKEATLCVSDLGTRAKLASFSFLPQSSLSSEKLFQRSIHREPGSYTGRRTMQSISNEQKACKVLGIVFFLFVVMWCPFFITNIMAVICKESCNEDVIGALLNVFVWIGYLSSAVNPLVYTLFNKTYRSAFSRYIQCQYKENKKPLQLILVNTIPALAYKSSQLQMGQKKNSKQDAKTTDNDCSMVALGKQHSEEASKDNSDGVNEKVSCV
Summary of the method: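 Antagonist-mode intracellular calcium assay: DOI (4 nM) added after 5 min compound pre-incubation at room temperature to dye-loaded HTR2A-CHO cells. Fluorescence followed for 3 min, sampled every second.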

[12] = biological target: 5-hydroxytryptamine receptor 2A (Homo sapiens) (UniProt P28223); assay: 5-hydroxytryptamine receptor 2A (HTR2A) small molecule agonists, cell-based qHTS assay (AID 1963587); further: nearly all actives have a fitted effect of over 30% in size
Summary of the method: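 CHO cells stably expressing human HTR2A, plated 18 h, loaded with calcium dye 1 h at 37 C. Agonist mode: compounds added and intracellular calcium fluorescence recorded kinetically for 2 min at 1 sec intervals.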

[13] = biological target: Muscarinic acetylcholine receptor M1 (Homo sapiens) (UniProt P11229); assay: Cholinergic receptor muscarinic 1 (CHRM1) small molecule antagonists, cell-based qHTS assay (AID 1963588); further: nearly all actives have a fitted effect of over 40% in size
Muscarinic acetylcholine receptor M1 (Homo sapiens), sequence (P11229 whole entry, looked up): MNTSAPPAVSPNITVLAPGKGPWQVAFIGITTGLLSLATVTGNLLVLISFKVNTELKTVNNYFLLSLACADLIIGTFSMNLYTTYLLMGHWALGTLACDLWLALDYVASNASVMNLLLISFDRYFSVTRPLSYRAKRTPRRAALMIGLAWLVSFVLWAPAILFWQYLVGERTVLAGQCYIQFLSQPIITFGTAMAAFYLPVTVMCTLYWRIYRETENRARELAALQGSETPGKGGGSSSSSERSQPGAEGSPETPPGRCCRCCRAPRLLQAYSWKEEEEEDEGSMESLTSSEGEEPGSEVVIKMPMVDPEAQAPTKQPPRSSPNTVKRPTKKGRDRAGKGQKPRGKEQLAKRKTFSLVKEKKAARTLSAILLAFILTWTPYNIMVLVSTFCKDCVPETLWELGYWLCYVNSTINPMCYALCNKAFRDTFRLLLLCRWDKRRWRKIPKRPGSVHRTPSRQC
Summary of the method: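 CHRM1-CHO calcium-flux assay, antagonist mode. Cells were seeded 18 h, dye-loaded 1 h at 37 C and given compound for 5 min at RT, then acetylcholine was added at 50nM. FDSS fluorescence was read 3 min; 15 concentrations, three runs.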

[14] = biological target: Muscarinic acetylcholine receptor M1 (Homo sapiens) (UniProt P11229); assay: Cholinergic receptor muscarinic 1 (CHRM1) small molecule agonists, cell-based qHTS assay (AID 1963589); further: nearly all actives have a fitted effect of over 35% in size
Summary of the method: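 Agonist-mode qHTS in CHO cells stably carrying human muscarinic M1. Intracellular calcium is tracked by fluorescence every second after compound transfer; each compound runs at 15 concentrations in three independent runs.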

[15] = cAMP Responsive Elements (CRE) small molecule antagonists, cell-based qHTS assay (AID 1963591; active means well fitted inhibition curve with a large enough effect in the signal ratio in the repeat runs, not every such curve was filed as active; the % refers to the signal ratio)
Summary of the method: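 Antagonist mode: test compounds are co-incubated with the adenylyl cyclase activator NKH477 (0.25 uM final) on CRE-bla HEK293T cells for 3 h at 37 °C, followed by LiveBLAzer substrate loading.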

[16] = biological target: Beta-2 adrenergic receptor (Homo sapiens) (UniProt P07550); assay: Adrenergic beta2 receptor (ADRB2) small molecule antagonists, cell-based qHTS assay (AID 1963592); further: series mostly up to about 92 µM; nearly all actives have a fitted effect of over 50% in size
Beta-2 adrenergic receptor (Homo sapiens), sequence (P07550 whole entry, looked up): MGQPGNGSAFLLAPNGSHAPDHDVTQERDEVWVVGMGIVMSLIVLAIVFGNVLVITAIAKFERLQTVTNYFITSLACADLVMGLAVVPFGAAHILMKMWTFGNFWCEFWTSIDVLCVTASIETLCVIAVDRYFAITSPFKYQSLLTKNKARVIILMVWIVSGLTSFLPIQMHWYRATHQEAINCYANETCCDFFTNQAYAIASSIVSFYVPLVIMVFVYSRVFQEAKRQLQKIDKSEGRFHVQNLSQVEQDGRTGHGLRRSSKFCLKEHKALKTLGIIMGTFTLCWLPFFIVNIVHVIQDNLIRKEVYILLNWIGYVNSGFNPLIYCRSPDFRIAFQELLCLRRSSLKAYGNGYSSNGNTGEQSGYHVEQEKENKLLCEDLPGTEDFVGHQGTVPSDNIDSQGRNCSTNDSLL
Summary of the method: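 Cells (CHO, stable ADRB2 overexpression) incubated 18-20hr at 37C; compounds added from DMSO; agonist mix (1nM isoproterenol, 100uM IBMX, 25uM Ro-20-1724) added; 0.5hr RT; d2-cAMP and anti-cAMP-cryptate added; 1hr RT; 665/615 nm read.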

[17] = biological target: D(2) dopamine receptor (Homo sapiens) (UniProt P14416); assay: Dopamine D2 receptor (DRD2) small molecule agonists, cell-based qHTS assay (AID 1963594); further: nearly all actives have a fitted effect of over 35% in size
D(2) dopamine receptor (Homo sapiens), sequence (P14416 whole entry, looked up): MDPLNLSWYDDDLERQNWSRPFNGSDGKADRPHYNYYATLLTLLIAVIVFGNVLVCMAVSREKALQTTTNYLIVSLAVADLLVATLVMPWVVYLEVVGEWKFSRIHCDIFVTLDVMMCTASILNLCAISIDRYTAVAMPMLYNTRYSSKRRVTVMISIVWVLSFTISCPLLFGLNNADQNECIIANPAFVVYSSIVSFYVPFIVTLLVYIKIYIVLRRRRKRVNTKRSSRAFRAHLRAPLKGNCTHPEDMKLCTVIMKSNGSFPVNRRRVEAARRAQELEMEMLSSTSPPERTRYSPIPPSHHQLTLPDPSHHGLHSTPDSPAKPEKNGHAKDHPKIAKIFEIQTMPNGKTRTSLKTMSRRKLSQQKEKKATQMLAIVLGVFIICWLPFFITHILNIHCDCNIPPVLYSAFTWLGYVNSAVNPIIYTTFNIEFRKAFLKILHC
Summary of the method: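 HEK293 cells stably expressing human DRD2, pre-treated with PDE inhibitor Ro20-1724 (0.1 mM final) and compound 10 min at room temperature, then stimulated with NKH477 (200nM […]) for 30 min. cAMP read by HTRF (665/620 nm).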

[18] = biological target: D(2) dopamine receptor (Homo sapiens) (UniProt P14416); assay: Dopamine D2 receptor (DRD2) small molecule antagonists, cell-based qHTS assay (AID 1963595; active means well fitted inhibition curve with a large enough effect in the signal ratio in the repeat runs, with a control signal flat; the % refers to the signal ratio)
Summary of the method: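 Cells were plated and grown for 24 h at 37 °C. Ro20-1724 (0.1 mM final) went in first, then compound for 10 min. NKH477 (200 nM) with quinpirole (12 nM) followed for 30 min at RT, then HTRF detection reagents for 1 h.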

[19] = cAMP Responsive Elements (CRE) small molecule agonists, cell-based qHTS assay (AID 1963590)
Summary of the method: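 Agonist mode qHTS in CRE-bla HEK 293T cells: compounds dosed from DMSO for 3 h at 37 C/5% CO2, followed by LiveBLAzer B/G FRET substrate for 2 h at room temperature.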

[20] = biological target: Beta-2 adrenergic receptor (Homo sapiens) (UniProt P07550); assay: Adrenergic beta2 receptor (ADRB2) small molecule agonists, cell-based qHTS assay (AID 1963593);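 further: CHO cells stably overexpressing human ADRB2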
Summary of the method: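 CHO cells stably over-expressing ADRB2 were plated overnight at 37C, then dosed with compounds plus a stimulation mix containing 100uM IBMX and 25uM Ro-20-1724 for 0.5hr at room temperature. cAMP was measured by HTRF competition, 1hr.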

Measured: Potency

CC1(C)COCN1
inactive: [1] | [2] | [3] | [4] | [5] | [6] | [7] | [8] | [9] | [10] | [11] | [12] | [13] | [14] | [15] | [16] | [17] | [18]

N#Cc1cc(NC(=O)C(=O)O)c(Cl)c(NC(=O)C(=O)O)c1
inactive: [1] | [2] | [3] | [4] | [5] | [6] | [7] | [8] | [9] | [10] | [11] | [12] | [13] | [19] | [15] | [17] | [18]

CC1=C(O)C(=O)C(C)O1 (stereo not given)
inactive: [1] | [2] | [3] | [4] | [5] | [6] | [7] | [8] | [9] | [10] | [11] | [12] | [13] | [14] | [19] | [15] | [16] | [20] | [18]

CCCCCC1CCCC(=O)O1 (stereo not given)
inactive: [1] | [2] | [3] | [4] | [5] | [6] | [7] | [8] | [9] | [10] | [11] | [12] | [13] | [14] | [19] | [15] | [16] | [17] | [18]

C1CCSC1
inactive: [1] | [2] | [3] | [4] | [5] | [6] | [7] | [8] | [9] | [10] | [11] | [12] | [13] | [14] | [19] | [15] | [16] | [20] | [17] | [18]

Cc1cc(N)n(-c2ccccc2)n1
inactive: [1] | [2] | [3] | [4] | [5] | [6] | [7] | [8] | [9] | [10] | [11] | [12] | [13] | [14] | [19] | [15] | [16] | [17] | [18]

Nc1ccc([N+](=O)[O-])c(C(F)(F)F)c1
inactive: [1] | [2] | [3] | [4] | [5] | [6] | [7] | [8] | [9] | [10] | [11] | [12] | [13] | [14] | [19] | [15] | [16] | [17] | [18]

C1=COCCC1
inactive: [1] | [2] | [3] | [4] | [5] | [6] | [7] | [8] | [9] | [10] | [11] | [12] | [13] | [19] | [15] | [16] | [20] | [17] | [18]
